Assay outcomes (PubChem BioAssay)
This is a sample that favours compounds with a hit; in the whole collection about 10% have one here.
ELG1 DNA repair: inhibitors of ELG1-dependent DNA repair in HEK293T cells; hit rate 2.3% among 330,000; HEK293T ELG1-luciferase reporter, luminescence, 16 h; DNA damage induced by 5-fluorouridine; AID 504467; Potency, µM (doses to about 46.1 µM), for the others: at the top dose activity change, negative = inhibition, usual class: inhibitors; also: % is scaled to controls: 0 for no effect and ±100 for the full control effect; nearly all actives have a fitted effect of over 55% in size
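5-Fluorouridine DNA damage + compound/DMSO, 2,000 cells/well, 16 h, 37 °C/5% CO2. ONE-Glo, 30 min RT, luminescence. Readout = decrease in reporter signal.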
RORgamma inh: inhibitors of mouse ROR gamma transcriptional activity; Potency, µM (top dose mostly 53.6 µM), without a hit: at the highest dose activity change, negative = inhibition, hits mostly inhibitors; AID 2551; Drosophila S2 Gal4-RORgamma UAS-luciferase reporter, 20 h; hit rate 5.4% among 310,000; also: % is scaled to controls: 0 for no effect and ±100 for the full control effect; nearly all actives have a fitted effect of over 60% in size
Target sequence (P51450 whole entry, looked up, the tested form may be a part): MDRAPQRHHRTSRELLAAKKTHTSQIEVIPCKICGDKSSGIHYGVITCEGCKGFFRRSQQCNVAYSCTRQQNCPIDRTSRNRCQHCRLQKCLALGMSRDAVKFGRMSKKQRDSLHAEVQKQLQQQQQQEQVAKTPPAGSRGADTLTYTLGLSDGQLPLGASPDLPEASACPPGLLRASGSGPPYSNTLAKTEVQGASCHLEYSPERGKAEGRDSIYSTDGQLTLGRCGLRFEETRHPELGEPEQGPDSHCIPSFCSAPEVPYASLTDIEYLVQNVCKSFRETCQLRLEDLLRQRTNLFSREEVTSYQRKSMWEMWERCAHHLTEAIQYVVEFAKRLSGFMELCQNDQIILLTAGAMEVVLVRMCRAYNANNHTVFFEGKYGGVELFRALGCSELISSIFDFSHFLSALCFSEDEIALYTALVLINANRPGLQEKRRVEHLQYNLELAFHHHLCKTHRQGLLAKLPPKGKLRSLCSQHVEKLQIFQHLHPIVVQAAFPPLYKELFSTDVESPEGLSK
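Compounds are pin-transferred onto Drosophila Schneider cells expressing a copper-inducible Gal4–ROR gamma transactivation domain fusion. After 1 hr, copper sulfate is added to 700 uM final; luciferase is read 20 hr later.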
MCF10A rereplic: inducers of DNA re-replication in MCF 10A breast cells; Potency, µM (series often up to 46.1 µM), for inactives: at the highest dose activity, positive = re-replication, hits mostly activators; hit rate 2.9% among 350,000; MCF 10A DNA re-replication, Hoechst nuclear intensity, 48 h; also: % of control where 0% means no effect; nearly all actives have a fitted effect of over 50% in size
SW480 rerep: DNA re-replication induction in SW480 cells. SW480 DNA re-replication, Hoechst DNA content imaging, 48 h. Potency, µM (top dose mostly 46.1 µM), for the others: at the top dose re-replication activation, usual class: activators. hit rate 1.8% among 340,000. AID 624297; also: % of control where 0% means no effect; nearly all actives have a fitted effect of over 55% in size
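SW480 cells exposed to compounds for 48 hr at 37 C, 5% CO2, then Hoechst-stained 40 min. Nuclear DNA content imaged by fluorescence scanning (405 nm excitation, 500-530 nm emission); re-replication scored as increased high-intensity nuclei.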
VP16 counter: counter-screen for ROR gamma inhibitors: Gal4-VP16 reporter | Potency, µM (top dose mostly 53.6 µM), for the others: at the top dose activity, negative = inhibition, actives largely listed as inhibitors | AID 2546 | hit rate 3.5% among 310,000 | Drosophila S2 Gal4-VP16 UAS-luciferase, luminescence, 20 h;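 also: Gal4-VP16 expression switched on by copper sulfate through the metallothionein promoter; % is scaled to controls: 0 for no effect and ±100 for the full control effect; nearly all actives have a fitted effect of over 50% in size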
Starred values were filed as active, the others as inactive; ? = inconclusive; nt = no result shown; [ ] = dose if it differs, or a comment. Calls follow the shape of the dose curve; as a rule, active = well fitted curve in the direction sought with a large enough effect; inconclusive = small, poorly fitted or top-dose-only effect, or another doubt; inactive = no such curve, though single readings can be large; an effect the other way counts as inactive or inconclusive. Potency is read from the fitted curve at half-maximal effect.

SMILES	ELG1 DNA repair	RORgamma inh	MCF10A rereplic	SW480 rerep	VP16 counter
COc1ccc(/C=C2\SC(N3CCc4ccccc4C3)=NC2=O)cc1OC	-25%	12%	3.7µM*	69%	-12%
COc1ccccc1OCC(=O)N/N=C/C=C/c1ccc([N+](=O)[O-])o1	?	11µM*	?	?	10µM*
O=C(c1cnc2c(c1)COc1ccc(Cl)cc1-2)c1ccccc1O	1%	9%	18%	-3%	-13%
O=C(NN=C1c2ccccc2-c2ccccc21)c1ccccc1	4%	-8%	29%	?	0%
COc1ccc2[nH]c(=O)c(CN(C(=O)C(C)C)c3ccccc3OC)cc2c1	0%	19%	1%	-1%	10%
CC(C)CCNC(=O)NC(=O)CSc1ncccn1	7%	1%	-1%	0%	-13%
COc1ccc(Cc2noc(CN3CCN(Cc4cccc(Cl)c4)CC3)n2)cc1OC	23µM*	-1%	0%	-7%	-17%
O=c1[nH]c(-c2ccccc2O)nc2ccccc12	nt	24%	nt	nt	28%
O=C(Oc1ccccc1Cl)c1ccccc1	nt	nt	16µM*	15%	nt
O=C(/C=C/c1cccc(O)c1)c1cccnc1	11%	8.9µM*	21µM*	?	?
CC(=O)N(Cc1ccc(F)cc1)C1=C(NCCc2ccccc2)C(=O)c2ccccc2C1=O	?	0%	?	6.3µM*	?
COCC(=O)n1nc(NCc2ccc(OC)cc2)nc1NCc1ccc(OC)cc1	3%	10%	-2%	4%	1%
CCn1nc(C)c(C(=O)Nc2cc(Oc3ccc(Cl)cc3)cc([N+](=O)[O-])c2)c1C	?	-6%	8.2µM*	?	14%
Cc1ccc(-n2c(-c3ccncc3)n[nH]c2=S)c(C)c1	1%	11µM*	-2%	4%	?
Cc1cc(Cl)ccc1OCC(=O)NC(=S)Nc1ccccc1N1CCOCC1	15%	4.5µM*	?	-3%	?
N#CC1=C(N)Oc2cc(O)c(C=Nc3ccccc3)cc2C1c1ccccc1 (stereo unspecified)	?	-9%	4.1µM*	26%	?
Nc1nc(SCC(=O)Nc2cc(Cl)c(Cl)cc2Cl)n[nH]1	7%	nt	0%	1%	nt
COC(=O)c1ccc(NC(=O)COc2ccc(N(C)S(=O)(=O)c3ccc(C)cc3)cc2)cc1	?	nt	18µM*	-5%	nt
NC(N)=Nc1nc2cc([N+](=O)[O-])ccc2o1	?	-3%	12%	-3%	-14%
CC(C)(C)n1ncc2c(=O)n(CC(=O)OCc3ccccc3)cnc21	?	8.9µM*	10%	-8%	1.6µM*
CC12CCC(=O)CC1CCC1C2CCC2(C)C1CCC2(O)C(=O)CO (stereo unspecified)	nt	nt	0%	5%	nt
CCCN1C(=O)C(O)(CC(=O)c2cccc(OC)c2)c2ccccc21 (stereo unspecified)	2%	-17%	3%	?	14µM*
CCCOc1ccc(N2C(=O)CC(SCCc3nc4ccccc4[nH]3)C2=O)cc1 (stereo unspecified)	2%	-3%	2%	-5%	-19%
COc1cccc(/C=N/NC(=O)c2cccc(N3CCCC3=O)c2)c1	?	20%	-5%	-13%	-2%
O=C1C2C(C(=O)N1/N=C/c1ccc([N+](=O)[O-])o1)C1C=CC2C12CC2 (stereo unspecified)	-6%	?	16µM*	?	20µM*
COC(=O)CNC(c1ccccc1)c1cc(C)ccc1NC(=O)c1cccc(Cl)c1 (stereo unspecified)	18µM*	2%	?	?	-3%
O=C(Nc1ccccc1)C1=C[C@@H](C2CCCCC2)C[C@@H](OCc2ccc(CO)cc2)O1	?	7%	16µM*	?	-6%
N/C(=N\N=C\c1ccc(Cl)cc1)N/N=C/c1ccc(Cl)cc1	nt	14µM*	?	0%	-16%
CC1CCN(c2ccccc2NC(=S)NC(=O)c2cccs2)CC1	8%	2.2µM*	10µM*	-2%[9.22 µM]	6.3µM*
CCOC(=O)c1c(C)[nH]c(C=C2C(=O)CCCC2=O)c1O	-2%	8%	-1%	-2%	10%
